Sampled rows, rich in hits. Any-hit rate of the full collection: about 3.4%.
TEAD-YAP inh – TEAD-YAP interaction inhibition, primary screen, TEAD-YAP interaction inhibitor project, luminescence, HEK-TIYL cells | TEAD-Gal4/YAP UAS-luciferase luminescence | inhibition, % at 9.12 µM | 640,000 compounds, 1.4% hits | AID 1259422, 2018; in the data active means inhibition above about 32%
FBW7 act – FBW7 E3 ligase activators, primary screen, biochemical, AlphaScreen, human | AID 1259310, 2017 | 650,000 compounds, 0.13% hits | normalized activity (activation), % at 26.1 µM | AlphaScreen FBW7–phospho-cyclin E peptide binding, activator screen; in the data active means normalized activity above about 1.9%;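 further: purified mutant Fbw7 with reduced substrate affinity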
MITF inh – MITF inhibitors, primary screen, biochemical, AlphaScreen, human. AID 1259374, 2018. Microphthalmia-associated transcription factor (Homo sapiens), O75030. 650,000 compounds, 0.91% hits. inhibition, % at 2.6 µM. AlphaScreen MITF homodimerization, bead proximity signal; in the data active means inhibition above about 50%
Target sequence (O75030 whole entry, looked up): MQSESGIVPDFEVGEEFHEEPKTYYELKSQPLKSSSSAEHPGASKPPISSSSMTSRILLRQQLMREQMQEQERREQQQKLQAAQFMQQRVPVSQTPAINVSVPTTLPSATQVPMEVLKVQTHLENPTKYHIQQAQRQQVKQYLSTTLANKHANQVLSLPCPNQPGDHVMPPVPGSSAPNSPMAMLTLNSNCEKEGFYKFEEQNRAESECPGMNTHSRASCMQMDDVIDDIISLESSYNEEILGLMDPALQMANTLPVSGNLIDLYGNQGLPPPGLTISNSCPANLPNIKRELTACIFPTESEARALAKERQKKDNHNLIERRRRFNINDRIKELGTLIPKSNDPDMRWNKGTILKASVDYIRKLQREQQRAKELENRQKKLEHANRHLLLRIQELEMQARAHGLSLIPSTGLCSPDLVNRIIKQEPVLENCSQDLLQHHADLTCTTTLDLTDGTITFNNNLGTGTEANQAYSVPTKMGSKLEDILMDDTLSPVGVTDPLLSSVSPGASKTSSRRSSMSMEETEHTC
GPR151 ag – activators of human GPR151, primary screen, cell-based, PathHunter beta-arrestin, luminescence. G-protein coupled receptor 151 (Homo sapiens), Q8TDV0. PathHunter beta-arrestin GPR151 cells. activation, % at 11.2 µM. 650,000 compounds, 1% hits; in the data active means activation above about 4.9%
GPR151 confirm – GPR151 activators, triplicate retest, confirmation, cell-based, PathHunter beta-arrestin, luminescence. shares compounds with GPR151 ag. GPR151 PathHunter beta-arrestin cells, 90 min; % of EA-reagent control over plate median. activation, % at 11.2 µM. 6,700 tested, under 10 active. AID 1508609, 2020;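 active means mean percent activation across replicates above the confirmation screen cutoff of 4.91%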
GPR119 counter – GPR119 activators in beta-arrestin cells, counter-screen for GPR151 activator project, cell-based, PathHunter beta-arrestin, luminescence, triplicate; activation, % at 11.2 µM; shares compounds with GPR151 ag; 6,700 compounds, 0.3% hits; 90 min; 0 = compound-well median, 100 = enzyme-acceptor control;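 active means mean percent activation in the counterscreen above 29.09%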;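 further: counterscreen on off-target GPR119 to flag nonselective hits from the GPR151 activator screen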
Large screens that a line does not name were inactive (follow-up assays come after a bar, where shown); ! = not confirmed by another sample.

CCOC(=O)/C(N=Nc1sc(C(=O)OCC)c(C)c1C(=O)OCC)=C(\O)CCl	GPR151 ag 6.7 | GPR151 confirm inactive | GPR119 counter inactive
COc1ccc(Cl)c(C(=O)N/C(=C/c2cccc([N+](=O)[O-])c2)C(=O)Nc2ccc(C)c(F)c2)c1	none
COc1ccc(N2C(=O)C3CCCN3C2c2ccccc2OC)cc1 (stereo unspecified)	GPR151 ag 6.1 | GPR151 confirm inactive | GPR119 counter inactive
COCCCN1C(=O)c2ccccc2CC1(C)C(=O)NC1CCCCCCC1 (stereo unspecified)	none
COc1ccc(/C=N/Nc2ccc3ccccc3n2)c(OC)c1OC	none
COc1ccc(C(=O)Cn2c(N(C)C)nc3c2c(=O)n(C)c(=O)n3C)cc1	GPR151 ag 5.4 | GPR151 confirm inactive | GPR119 counter inactive
COc1ccccc1-c1nnc(NC(=O)c2ccc([N+](=O)[O-])s2)o1	GPR151 ag 14.6 | GPR151 confirm inactive | GPR119 counter inactive
CC(C)c1ccc(NC(=O)C(c2ccc3c(c2)OCO3)N(Cc2ccccc2)c2ccccc2)cc1 (stereo unspecified)	GPR151 ag 5.7 | GPR151 confirm inactive | GPR119 counter inactive
N#Cc1ccccc1CSc1ncnc2sccc12	GPR151 ag 5.1 | GPR151 confirm inactive | GPR119 counter inactive
O=C(CN1C(=O)c2ccccc2C1=O)Nn1c(-c2cccc(Cl)c2)nc2ccccc2c1=O	GPR151 ag 6.7 | GPR151 confirm inactive | GPR119 counter inactive
CC(C)(C)c1nn2cnnc2n(/N=C/c2ccccc2O)c1=O	GPR151 ag 5.9 | GPR151 confirm inactive | GPR119 counter inactive
CCC1CCCCN1C(=O)CSc1nc2ccccc2c(=O)n1Cc1ccco1 (stereo unspecified)	none
CCN(C(=O)c1ccc(OC)c([N+](=O)[O-])c1)c1ccccc1C	none
COc1ccc2[nH]c3c(=O)n(CCCCC(=O)NCCCOC(C)C)c(=S)[nH]c3c2c1	none
CCCOC(=O)C1=C(C)NC2=C(C(=O)CCC2)C1c1cccnc1 (stereo unspecified)	GPR151 ag 6.1! | GPR151 confirm inactive | GPR119 counter inactive
CC(C)[C@@H](CO)Nc1ccc2ncc(-c3ccc(N(C)C)cc3)n2n1	none
O=C(Cn1cc2c(n1)CCCCC2)N1CCc2ccccc21	GPR151 ag 5.4 | GPR151 confirm inactive | GPR119 counter inactive
Cc1cc(C)cc(NC(=O)COc2cccc(C)c2)c1	GPR151 ag 6.3 | GPR151 confirm inactive | GPR119 counter inactive
CC1CCCC(NC(=O)C2N(Cc3ccc(F)cc3)C(=O)C3C(C(=O)Nc4ccc(Cl)cc4)C4C=CC32O4)C1C (stereo unspecified)	GPR151 ag 5.3 | GPR151 confirm inactive | GPR119 counter inactive
CN1CCN(c2ccnc3c(-c4ccc(Cl)cc4)cnn23)CC1	none
O=C1OC(c2ccc(Cl)cc2Cl)=N/C1=C\c1cccc(Cl)c1Cl	GPR151 ag 8.0 | GPR151 confirm inactive | GPR119 counter inactive
Cc1ccc(C(=O)Nc2ccc(N3CCC(NCCOC(C)C)CC3)cc2)c(C)c1	none
CN(CCc1ccccc1)C(=O)c1nc2sccn2c1CNC1CCC1	none
Cn1c(=O)c2c(nc3n(CCc4ccccc4)c(-c4ccc(Br)cc4)cn23)n(C)c1=O	GPR151 ag 5.6 | GPR151 confirm inactive | GPR119 counter inactive
CC1CCC2(CC1)NC(=O)N(CN(C)CCOc1ccccc1)C2=O (stereo unspecified)	none
CCCN1CCN(C(=S)NCCc2ccc(OC)c(OC)c2)CC1	GPR151 ag 5.5 | GPR151 confirm inactive | GPR119 counter inactive
COc1cccc(-c2ccc(OCCCc3ccccn3)nc2)c1	GPR151 ag 5.8 | GPR151 confirm inactive | GPR119 counter inactive
CSc1nnc(C)c(=O)n1COC(=O)c1ccccc1I	none
COc1cc(C2C(C(=O)OC3CCCC3)=C(C)NC3=C2C(=O)CC(c2ccc(Cl)cc2)C3)ccc1OC(C)=O (stereo unspecified)	GPR151 ag 5.5 | GPR151 confirm inactive | GPR119 counter inactive

Screening data: PubChem BioAssay, The Scripps Research Institute Molecular Screening Center
